Measured values taken from PubChem BioAssay AID588511 (Johns Hopkins Ion Channel Center, 2011).
The whole screen tested about 310,000 compounds, of which about 3,600 (1.2%) were called active.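 The calls were made as follows: active = ratio plate-corrected score three or more library SD toward inhibition, starting fluorescence score within five deviations; inactive = the rest.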 The entries come from a sample that favours actives as a whole.

The compounds below were run against Anoctamin-1 (Mus musculus) (UniProt Q8BHY3) (assay: TMEM16A chloride channel inhibitors, primary screen, cell-based, HTS (AID 588511;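 as to normalized B-score (activity score, 25-100; higher = stronger inhibition): score derived from kinetic fluorescence span divided by baseline fluorescence per well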)). Settings: HEK293 TMEM16A/YFP iodide influx fluorescence, ionomycin; at 10 µM.
Sequence of Anoctamin-1 (Mus musculus) (Q8BHY3 whole entry, looked up): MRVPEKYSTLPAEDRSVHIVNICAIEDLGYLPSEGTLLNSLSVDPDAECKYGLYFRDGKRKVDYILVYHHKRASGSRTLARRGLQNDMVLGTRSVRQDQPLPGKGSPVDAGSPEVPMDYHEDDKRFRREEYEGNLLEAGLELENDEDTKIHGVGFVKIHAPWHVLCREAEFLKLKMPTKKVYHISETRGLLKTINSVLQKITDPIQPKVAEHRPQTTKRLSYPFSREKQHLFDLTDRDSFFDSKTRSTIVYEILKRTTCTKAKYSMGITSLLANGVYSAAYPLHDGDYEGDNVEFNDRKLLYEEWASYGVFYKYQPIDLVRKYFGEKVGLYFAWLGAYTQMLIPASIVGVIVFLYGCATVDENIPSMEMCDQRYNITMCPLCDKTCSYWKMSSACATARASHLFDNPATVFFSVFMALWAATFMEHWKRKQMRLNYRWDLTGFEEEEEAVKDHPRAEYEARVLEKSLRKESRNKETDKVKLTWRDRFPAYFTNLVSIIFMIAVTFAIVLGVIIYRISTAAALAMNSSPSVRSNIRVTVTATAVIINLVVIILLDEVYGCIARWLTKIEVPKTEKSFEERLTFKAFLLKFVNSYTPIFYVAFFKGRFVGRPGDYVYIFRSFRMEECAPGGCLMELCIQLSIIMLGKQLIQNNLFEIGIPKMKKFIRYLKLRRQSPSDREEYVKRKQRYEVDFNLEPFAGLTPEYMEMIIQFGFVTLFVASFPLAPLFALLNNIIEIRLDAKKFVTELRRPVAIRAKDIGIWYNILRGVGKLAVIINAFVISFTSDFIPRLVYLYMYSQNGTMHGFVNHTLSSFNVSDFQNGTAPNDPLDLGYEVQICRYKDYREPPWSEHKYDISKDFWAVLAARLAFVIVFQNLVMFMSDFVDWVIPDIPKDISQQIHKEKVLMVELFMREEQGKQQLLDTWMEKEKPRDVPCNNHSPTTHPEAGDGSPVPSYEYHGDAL

| SMILES | normalized B-score (activity score, 25-100; higher = stronger inhibition) |
| --- | --- |
| CCOC(=O)CSc1nccc(N(C)C)c1C#N | inactive |
| Cn1nccc1C(=O)NC1CCCc2c1cnn2-c1ccccc1F (stereo not drawn) | inactive |
| COc1cc(C)c(C(C)C)cc1S(=O)(=O)n1ccnc1 | inactive |
| COC(=O)c1ccccc1NC(=S)NC(=O)c1ccccc1F | inactive |
| O=c1c(-c2cccc(Cl)c2)c[nH]n1-c1ccccc1 | inactive |
| CCN(CC)C(=O)CSC(Nc1cccc(F)c1)=C(C#N)C#N | inactive |
| COc1ccc(CCNC(=O)C2CCCN(Cc3nc(-c4cccc(Cl)c4)oc3C)C2)cc1OC (stereo not drawn) | 100 (active) |
| O=C(Nc1ccc(Cl)cc1)/C(=C1\CCCN1)[N+](=O)[O-] | inactive |
| COC(=O)C1=C(C)NC(=O)CC1c1ccccc1OC (stereo not drawn) | inactive |
| COc1cccc(N(C(=O)c2ccn[nH]2)C2(C(=O)Nc3c(C)cccc3C)CCCCC2)c1 | inactive |
| CN(c1ccc(C(=O)N2CCc3ccccc3C2)cc1)S(C)(=O)=O | inactive |
| O=C(N/N=C/c1cc(Cl)cc([N+](=O)[O-])c1O)C(O)(c1ccccc1)c1ccccc1 | 100 (active) |
| Cc1ccc(CNC(=O)c2ccc(CS(=O)Cc3cccc(Cl)c3)o2)cc1 (stereo not drawn) | inactive |
| Cc1cc(=O)oc2c1c(C)nn2-c1ccc(Cl)cc1 | inactive |
| CCc1ccc(NC(=O)C(=O)NNC(=O)c2cccs2)cc1 | inactive |
| Cc1ccccc1NC(=O)CNc1ccccc1N1CCCCC1 | inactive |
| COc1ccc(CCNC(=O)C2CCCN2C(=O)Nc2ccccc2)cc1OC (stereo not drawn) | inactive |
| COC(=O)c1ccc(NC(=O)c2ccccc2NS(=O)(=O)c2ccccc2)cc1 | 100 (active) |
| O=C(Nc1nnc(S(=O)(=O)N2CCCCCC2)s1)c1cccc(Br)c1 | inactive |
| CSc1ccccc1OCc1cc(C(=O)N2C[C@H]3CC[C@H]2C3)no1 | inactive |
| CCCCCCCCCCCCN1C(=O)CSC1c1cccnc1 (stereo not drawn) | 25 (active) |
| O=C(N/N=C1\CCSC1)c1cc(Cl)ccc1O | inactive |
| Cc1noc(C)c1-c1nc(CSc2ccc(Cl)cc2)no1 | inactive |
| O=C(CCNC(=O)c1ccc(Br)cc1)NCCCc1ccccc1 | inactive |

| SMILES | normalized B-score (activity score, 25-100; higher = stronger inhibition) |
| --- | --- |
| COc1cc(NC(=O)c2ccccc2NS(=O)(=O)c2ccc(Cl)s2)cc(OC)c1 | 100 (active) |
| O=C(NCCc1ccccc1)c1ccc2c(c1)N(Cc1ccccc1)CCS2 | inactive |
| Cc1nc(SCC(=O)N2CCc3ccccc3C2)c2c(C)c(C)sc2n1 | 100 (active) |
| CC(=O)Nc1c2c(nn1-c1ccc(C)cc1C)CS(=O)C2 (stereo not drawn) | inactive |
| CCc1ccc(C2C(C#N)=C(N)N(N3CCOCC3)C3=C2C(=O)CC(C)(C)C3)s1 (stereo not drawn) | inactive |
| O=C(NCCC1CCCCN1S(=O)(=O)c1ccccc1)C(=O)NCC1CCCO1 (stereo not drawn) | inactive |
| CC1=NN(c2cccc(Cl)c2)C(=O)C12CC(C)=C(C)CS2 (stereo not drawn) | 100 (active) |
| Oc1cc2c(cc1O)CN(C(=S)NCCc1ccc(Cl)cc1)CCC2 | 25 (active) |
| CSc1nc2nc3c(c(=O)n2[nH]1)CCC3 | inactive |
| Cc1ccc(-n2[nH]c(C)c(/C=N/N3C(=O)c4cccc5cccc(c45)C3=O)c2=O)cc1 | 100 (active) |
| O=C(O)C1=NN(c2c(F)c(F)cc(F)c2F)C(=O)CC1 | inactive |
| COc1ccc(CN2CCNC(=O)C2CC(=O)N(C)Cc2ccccn2)cc1OC (stereo not drawn) | inactive |
| COc1cc2sc(C)nc2cc1C | inactive |
| Cc1cc(C)c(S(=O)(=O)c2cc(F)ccc2C)c(=O)[nH]1 | inactive |
| O=C(CCN1C(=O)C2CCCCC2C1=O)Nc1ccc(OC(F)F)cc1 (stereo not drawn) | inactive |
| Cn1c(SCc2ccc(F)cc2)nnc1-c1ccncc1 | inactive |
| O=C(NCc1ccc(Cl)cc1)NCc1ccc(Cl)cc1 | inactive |
| Cc1ccccc1C(=O)N1CCC(C(=O)Oc2ccc(C#N)cc2)CC1 | inactive |
| O=C(NCc1ccc(F)cc1)C(c1ccccc1)N(C(=O)c1csnn1)C1CC1 (stereo not drawn) | inactive |
| CCOC(=O)c1cccc(NC(=O)CCc2c(C)nc3ncnn3c2C)c1 | inactive |
| COc1ccc(N(CC(=O)NC2CCCCC2)C(=O)CNC(=O)c2ccco2)c(OC)c1 | inactive |
| COc1ccc(S(=O)(=O)N2CCCCC2)cc1NC(=O)C1CC(=O)N(c2ccc3c(c2)OCCO3)C1 (stereo not drawn) | inactive |
| O=C(O)c1ccc(NC(=O)C2CCCCC2)cc1 | 100 (active) |
| Cc1cc(F)ccc1N1CCC(N2CCN(C)C(CCO)C2)CC1 (stereo not drawn) | inactive |
